Measured values reported in PubChem BioAssay (NCI).
This is part of a sample that, as a whole, favours compounds with a hit. Of some 79,000 tested, about 15% had one in any assay. The source made the active and inactive calls. Cut-off read from the data, not from the text of the source: active = growth inhibition above about 70%; inactive = the rest.

What was measured:
[1] = NCI Yeast Anticancer Drug Screen. Data for the rad50 strain (AID 155);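 note: 0% = growth of vehicle-only cultures of the same strain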; conditions: S. cerevisiae rad50 strain growth inhibition, hits give high values
How it was run: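 Genetically altered yeast (DNA repair pathway); compound treatment; growth inhibition vs vehicle ctrl.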

[2] = NCI Yeast Anticancer Drug Screen. Data for the mec2-1 strain (AID 157); conditions: S. cerevisiae mec2-1 strain, hits give high values
How it was run: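 Yeast mec2-1 mutant treated with compound. Readout: growth inhibition vs vehicle controls.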

[3] = NCI Yeast Anticancer Drug Screen. Data for the sgs1 mgt1 strain (AID 161);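 note: 0% = growth of cultures given vehicle only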; conditions: S. cerevisiae sgs1 mgt1 strain, hits give high values
How it was run: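 Genetically altered yeast, compound exposure, growth inhibition relative to vehicle.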

[4] = NCI Yeast Anticancer Drug Screen. Data for the cln2 rad14 strain (AID 165);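 note: 0% = growth equal to vehicle treated cultures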; conditions: S. cerevisiae cln2 rad14 strain, hits give high values
How it was run: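 cln2 rad14 yeast strain; compound exposure; growth inhibition read vs vehicle controls.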

[5] = NCI Yeast Anticancer Drug Screen. Data for the bub3 strain (AID 167); conditions: S. cerevisiae bub3 mutant strain, hits give high values
How it was run: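 Yeast carrying a defined mutation is treated with each compound, and growth is compared with that of vehicle-exposed cells to give inhibition.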

[6] = NCI Yeast Anticancer Drug Screen. Data for the mlh1 rad18 strain (AID 175); conditions: S. cerevisiae mlh1 rad18 strain growth inhibition, hits give high values
How it was run: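 Yeast w/ defined DNA-repair lesions; compound exposure; growth vs vehicle controls → % inhibition.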

[7] = at 5.0 µM (retest, dose inferred, filed as 0.5)
[8] = at 50.0 µM (retest, dose inferred, filed as 5.0)

Measured: growth inhibition

CCOc1ccc2c(c1)[n+]([O-])c(-c1ccc(Cl)cc1)c(N)[n+]2[O-]
active: [1]; [8] 99% | [1]; at 50.0 µM 99.2% | [2]; [8] 99% | [2]; at 50.0 µM 98.2% | [3]; [8] 100% | [3]; at 50.0 µM 99.3% | [4]; [8] 98% | [4]; at 50.0 µM 98.8% | [5]; [8] 99% | [5]; at 50.0 µM 99.2% | [6]; [8] 99% | [6]; at 50.0 µM 98.8%
inactive: [1]; [7] 24% | [2]; [7] 23% | [3]; [7] 50% | [4]; [7] 34% | [5]; [7] 63% | [6]; [7] 68%

O=c1cc(-c2ccccc2)[nH]c2ccc(N3CCCC3)cc12
inactive: [1]; [7] 17% | [1]; [8] 26% | [1]; at 50.0 µM -26.8% | [2]; [7] 7% | [2]; [8] 9% | [2]; at 50.0 µM -4.35% | [3]; [7] 13% | [3]; [8] 13% | [3]; at 50.0 µM -29.9% | [4]; [7] 0% | [4]; [8] 7% | [4]; at 50.0 µM 7.25% | [5]; [7] 14% | [5]; [8] 6% | [5]; at 50.0 µM -8.65% | [6]; [7] 11% | [6]; [8] 5% | [6]; at 50.0 µM 0.5%

Cc1c2ccccc2c(CSC(=N)N)c2ccccc12
inactive: [1]; [7] 47% | [2]; [7] 22% | [3]; [7] 9% | [4]; [7] 26% | [5]; [7] 7% | [6]; [7] 30%
active: [1]; [8] 99% | [1]; at 50.0 µM 99.5% | [2]; [8] 99% | [2]; at 50.0 µM 99.7% | [3]; [8] 98% | [3]; at 50.0 µM 99.5% | [4]; [8] 99% | [4]; at 50.0 µM 99.5% | [5]; [8] 99% | [5]; at 50.0 µM 99.4% | [6]; [8] 99% | [6]; at 50.0 µM 99.7%

CC1(C)N=C(N)N=C(N)N1c1cccc(CCCCC(=O)CCl)c1
active: [1]; [8] 89% | [1]; at 50.0 µM 95.8% | [2]; [8] 72% | [2]; at 50.0 µM 95% | [3]; [8] 79% | [3]; at 50.0 µM 95.9% | [4]; at 50.0 µM 81.6% | [5]; at 50.0 µM 86.7% | [6]; [8] 91% | [6]; at 50.0 µM 97.8%
inactive: [1]; [7] 15% | [2]; [7] 0% | [3]; [7] -5% | [4]; [7] -5% | [4]; [8] 62% | [5]; [7] -5% | [5]; [8] 51% | [6]; [7] -18%

CCN(CC)CCOc1ccc(/C=C/c2ccccc2)cc1
inactive: [1]; [7] 2% | [2]; [7] 0% | [3]; [7] 5% | [4]; [7] -5% | [4]; at 50.0 µM 56.7% | [5]; [7] 6% | [6]; [7] 3%
active: [1]; [8] 99% | [1]; at 50.0 µM 73% | [2]; [8] 99% | [2]; at 50.0 µM 77.7% | [3]; [8] 98% | [3]; at 50.0 µM 93.7% | [4]; [8] 99% | [5]; [8] 99% | [5]; at 50.0 µM 93.4% | [6]; [8] 99% | [6]; at 50.0 µM 78%

COc1ccc(CN(C)c2c(C)ccc3ccccc23)cc1
inactive: [1]; [7] 10% | [1]; at 50.0 µM 5.3% | [2]; [7] 2% | [2]; [8] 58% | [2]; at 50.0 µM -2.9% | [3]; [7] 2% | [3]; at 50.0 µM 23.3% | [4]; [7] 2% | [4]; [8] 59% | [4]; at 50.0 µM -15.2% | [5]; [7] 1% | [6]; [7] 3% | [6]; at 50.0 µM 13.2%
active: [1]; [8] 85% | [3]; [8] 78% | [5]; [8] 98% | [5]; at 50.0 µM 79.6% | [6]; [8] 78%

Cc1ccc(C(=Nc2ccccc2)N=P(c2ccccc2)(c2ccccc2)c2ccccc2)cc1
inactive: [1]; [7] 56% | [2]; [7] 45% | [3]; [7] 46% | [4]; [7] 39% | [5]; [7] 45% | [6]; [7] 61%
active: [1]; [8] 98% | [1]; at 50.0 µM 90.6% | [2]; [8] 99% | [2]; at 50.0 µM 91.9% | [3]; [8] 100% | [3]; at 50.0 µM 90.5% | [4]; [8] 99% | [4]; at 50.0 µM 89.5% | [5]; [8] 99% | [5]; at 50.0 µM 88.2% | [6]; [8] 99% | [6]; at 50.0 µM 91.5%

O=C(Nc1ccccc1)OCCc1ccc(Br)cc1
inactive: [1]; [7] -10% | [1]; [8] -9% | [1]; at 50.0 µM 13.2% | [2]; [7] -23% | [2]; [8] -31% | [2]; at 50.0 µM 23.7% | [3]; [7] -1% | [3]; [8] -11% | [3]; at 50.0 µM 14.4% | [4]; [7] 1% | [4]; [8] -2% | [4]; at 50.0 µM -7.85% | [5]; [7] -5% | [5]; [8] 7% | [5]; at 50.0 µM 6.1% | [6]; [7] -5% | [6]; [8] 0% | [6]; at 50.0 µM -3.25%

COc1ccc(/C=C/c2c[n+]([O-])ccc2[N+](=O)[O-])cc1
active: [1]; [8] 95% | [1]; at 50.0 µM 77% | [2]; [8] 97% | [2]; at 50.0 µM 72.2% | [3]; [8] 96% | [4]; [8] 95% | [5]; [8] 97% | [6]; [8] 96% | [6]; at 50.0 µM 98%
inactive: [1]; [7] 14% | [2]; [7] 18% | [3]; [7] 37% | [3]; at 50.0 µM 63.9% | [4]; [7] 12% | [4]; at 50.0 µM 38.4% | [5]; [7] 9% | [5]; at 50.0 µM 9.35% | [6]; [7] 46%
